About 10,000 (3%) of roughly 330,000 compounds were called active.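 Rule for the calls: active = inhibition of at least 50% at 8 µM in the primary screen; inactive = the rest.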 The sample as a whole holds a higher share of actives than the screen did.

Chain of Protein Mdm4 (Homo sapiens) + E3 ubiquitin-protein ligase Mdm2 (Homo sapiens) (O15151 whole entry, looked up): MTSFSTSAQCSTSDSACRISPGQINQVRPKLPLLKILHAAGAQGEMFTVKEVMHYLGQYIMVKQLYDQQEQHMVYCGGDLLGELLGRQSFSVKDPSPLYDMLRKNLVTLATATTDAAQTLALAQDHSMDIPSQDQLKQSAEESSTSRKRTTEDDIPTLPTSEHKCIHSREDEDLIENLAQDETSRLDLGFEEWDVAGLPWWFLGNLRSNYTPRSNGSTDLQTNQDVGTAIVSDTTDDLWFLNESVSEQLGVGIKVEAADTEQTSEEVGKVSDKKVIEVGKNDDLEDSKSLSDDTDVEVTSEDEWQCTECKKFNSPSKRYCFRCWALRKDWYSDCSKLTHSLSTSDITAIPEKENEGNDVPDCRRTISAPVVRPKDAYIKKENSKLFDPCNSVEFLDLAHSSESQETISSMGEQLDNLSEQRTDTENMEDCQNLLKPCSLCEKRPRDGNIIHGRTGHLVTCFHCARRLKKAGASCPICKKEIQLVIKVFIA
Chain of Protein Mdm4 (Homo sapiens) + E3 ubiquitin-protein ligase Mdm2 (Homo sapiens) (Q00987 whole entry, looked up): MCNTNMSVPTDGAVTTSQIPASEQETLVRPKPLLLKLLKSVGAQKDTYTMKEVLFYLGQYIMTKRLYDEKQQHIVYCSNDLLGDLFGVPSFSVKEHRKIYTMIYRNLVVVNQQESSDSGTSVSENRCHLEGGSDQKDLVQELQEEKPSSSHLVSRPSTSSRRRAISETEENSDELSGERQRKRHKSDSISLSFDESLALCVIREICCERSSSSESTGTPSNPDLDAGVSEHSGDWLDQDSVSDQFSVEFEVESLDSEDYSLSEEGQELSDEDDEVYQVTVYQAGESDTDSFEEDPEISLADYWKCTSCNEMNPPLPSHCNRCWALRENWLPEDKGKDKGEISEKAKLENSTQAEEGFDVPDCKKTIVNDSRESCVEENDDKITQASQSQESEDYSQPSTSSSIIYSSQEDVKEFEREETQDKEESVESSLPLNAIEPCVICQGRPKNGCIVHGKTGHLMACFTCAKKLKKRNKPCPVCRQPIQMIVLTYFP

This assay concerns the target Protein Mdm4 (Homo sapiens) + E3 ubiquitin-protein ligase Mdm2 (Homo sapiens) (UniProt O15151+Q00987). As to the kind of experiment: disruptors of Mdm2/MdmX RING complex – cell-based, luminescence, split luciferase, SaOS-2, uHTS, primary screen (AID 485346). Particulars: SaOS-2 split-luciferase Mdm2/MdmX complementation, at 8 µM, active compounds read high.
One may read the inhibition as the change of the read-out against control, counted positive when it falls. In the case of `O=C(c1nnc(-c2ccc(Cl)cc2)o1)C1CCCC1`, the inhibition is -34.3% (inactive). Regarding `N#Cc1c(NC(=O)CSc2nc3ccccc3c(=O)n2Cc2ccco2)sc2c1CCCC2`, the inhibition is 54.1% (active). Then `C=CCOCCN(C)C1=NS(=O)(=O)c2ccccc21`, with 5.66% (inactive); and `CC(C)CC(CCc1ccccc1)OS(N)(=O)=O` (centres undefined), with -32.9% (inactive); and `COc1cccc(CNCCc2c[nH]c3ccccc23)c1OCc1ccccc1F`, with 92.8% (active). `CN(CCc1ccccn1)C(=O)CCC1CCCN(Cc2ccccc2OC(F)F)C1` (centres undefined): the inhibition was -29.3% (inactive). Under `COc1ccc(-c2c(NC(=O)c3ccco3)oc3ccc(Cl)cc3c2=O)cc1` stands -18.1% (inactive); under `O=C1C=C(c2cc(C(F)(F)F)cc(C(F)(F)F)c2)C[C@@H](c2ccc3c(c2)OCO3)C1`, 15.2% (inactive). On to `Cc1cccc(NC(=O)c2ccc(S(=O)(=O)N(C)CC3CCCO3)cc2)c1C` (centres undefined), for which the inhibition was 17.9% (inactive). Take `NC(=S)N/N=C/c1coc2cc(Cl)ccc2c1=O`: the inhibition is -1.23% (inactive). As for `NC(=O)c1nsc(C(=O)N(CCCN2CCOCC2)C(C(=O)NC2CCCCC2)c2ccc(Cl)cc2)c1N` (centres undefined), the inhibition is -0.899% (inactive). For the compound `CCOc1ccccc1OCCCNCc1ccccc1`, the inhibition was -6.93% (inactive). Under `COc1ccc(CCNC(=O)CN(c2ccccc2)S(C)(=O)=O)cc1OC` stands -2.08% (inactive). Then `O=C1Nc2ccc([N+](=O)[O-])cc2C1=Nc1cccc(CO)c1`, with 30.4% (inactive); and `CC1CCCN(C(=O)CN2C(=O)c3ccccc3S2(=O)=O)C1` (centres undefined), with 3.88% (inactive). Then `O=C1NC[C@@H](c2ccccc2)OC(=O)[C@H](Cc2ccc(F)cc2)CC/C=C/C[C@H]1CC(=O)N(CCO)Cc1ccccc1`, with 59.7% (active); and `O=C(CN1C(=O)CCS(=O)(=O)c2ccccc21)NCc1ccc(F)cc1`, with 13.2% (inactive). Consider `COc1ccc(OCC(=O)Nc2ccc(NC(=O)c3ccco3)c(C)c2)cc1`, for which the inhibition was -0.739% (inactive). Turning to `COc1cccc(OC)c1C(=O)Nc1ccc2c(c1)n(C)c(=O)n2C`, the inhibition is 6.22% (inactive). Under `C=CCC[C@@H](Cc1ccc(F)cc1)C(=O)OC[C@@H](C)NC(=O)[C@H](CC=C)CC(=O)N(CCO)Cc1ccccc1` stands 24% (inactive); under `Cc1cc(C)c2c(-c3ccc(F)cc3)c(C#N)c(=O)n(C)c2n1`, 51.8% (active). `CC1(C)CC(=O)C=C(NCc2ccncc2)C1`: the inhibition is 27.3% (inactive).

As to `Cc1ccc(/C=C2\SC(=S)N(CCC(=O)Nc3ccc(O)cc3)C2=O)cc1`, the inhibition is 20.5% (inactive). As for `COc1ccccc1-c1nnc2n1N=C(c1ccc(OC(F)F)c(OCC3CC3)c1)CS2`, the inhibition is 23.3% (inactive). As to `CN=c1scc(-c2cc(OC)ccc2OC)n1/N=C/c1c(C)[nH]c2ccccc12`, the inhibition is 20.3% (inactive). Take `Cc1cc(-c2csc(N)n2)c(C)n1-c1ccccc1`: the inhibition was 9.07% (inactive). Turning to `CCOc1cc(-c2nc3cc(C)ccn3c2NCC2CCCO2)ccc1O` (centres undefined), the inhibition is 22.2% (inactive). `Cc1ccc(C2CC(=O)NC(SCC(=O)OCc3ccccc3)=C2C#N)o1` (centres undefined): the inhibition is 58.1% (active). With `Cc1ccc(C(=O)NCC(=O)O)s1`, the inhibition is 14% (inactive). With `Cc1cc2cc3c(cc2nc1SCC(=O)Nc1c(C)cccc1C)CCC3`, the inhibition is 56.1% (active). For `CC(Oc1ccc(Br)cc1)C(=O)NC1CCCCCC1` (centres undefined), the inhibition is 0.219% (inactive). `COCC1CCCN(C(=O)c2ccc3oc(C(C)C)nc3c2)C1` (centres undefined): the inhibition is 28.6% (inactive). Under `OCC[C@H]1C[C@H](O)[C@@H](O)[C@]2(CCCCO2)O1` stands -0.668% (inactive).

`O=C(CNS(=O)(=O)c1ccc2c(c1)OCCCO2)N1CCN(c2ccc(F)cc2)CC1`: the inhibition was 7.54% (inactive).

As for `COc1ccc(-c2c(C)cc3oc(=O)cc(-c4ccccc4)c3c2C)cc1C=O`, the inhibition was 27.5% (inactive). Under `CCn1c(CC(=O)Nc2ccccc2C)nnc1SCC(=O)NC1=NCCS1` stands 6.16% (inactive); under `CCOC(=O)[C@H]1[C@H]2COc3cc(OC)ccc3[C@@H]2N2C(=O)CN(Cc3ccc(Cl)cc3)C(=O)[C@@]12C`, -12% (inactive). Then `CCc1ccc(-c2cc3c(=O)n(CC(=O)NCCCN4CCN(Cc5ccccc5)CC4)nc(C)n3n2)cc1`, with 97.4% (active); and `Cc1cc(C)c(S(=O)(=O)N(C)CC(=O)NCC2CCCO2)c(C)c1` (centres undefined), with 0.089% (inactive). Under `O=C(CCSCCc1ccccn1)Nc1nccs1` stands -7.99% (inactive). Take `CCCCN1C(=S)NC[C@@H]1C(C)CC` (some centres undefined): the inhibition is -2.44% (inactive).

Turning to `COc1cccc(CNn2cn[nH]c2=S)c1OCc1ccccc1`, the inhibition was 24.6% (inactive). Then `CN(C)c1ccnc2sc3c(=O)n(Cc4ccccc4)cnc3c12`, with 59.1% (active); and `CCCCN(CC(=O)Nc1cccc(S(=O)(=O)N2CCCC2)c1)Cc1nc2ccccc2c(=O)[nH]1`, with 15.4% (inactive).

As for `COc1ccc2c(c1OC)C(=O)OC2Nc1nc(-c2ccccc2)cs1` (centres undefined), the inhibition is 98.5% (active).

Consider `O=C(CN1C(=O)CSC1=O)N1CCCC(Nc2ccc(F)cc2)C1` (centres undefined), for which the inhibition was 5.11% (inactive). As for `CSCC[C@H](NC(=O)NCc1cccs1)C(=O)O`, the inhibition is 3.11% (inactive). As for `Cc1cc(NC(=O)/C=C/C(=O)N(CC(=O)NC2CCCC2)c2ccc(F)cc2)no1`, the inhibition was -19.5% (inactive). For `COc1ccccc1-c1sc2ccccc2c1-c1ccc(Br)nc1`, the inhibition is 1.19% (inactive).

Take `CCCc1cc(=O)[nH]c(SCC(=O)OCc2ccccc2)n1`: the inhibition is 18.4% (inactive). Take `NS(=O)(=O)c1ccc(CCNC(=O)CN2C(=O)c3ccccc3S2(=O)=O)cc1`: the inhibition was 27.9% (inactive). Under `Cc1nn(CCOc2ccc(Br)cc2)c(C)c1[N+](=O)[O-]` stands 18.2% (inactive); under `Brc1ccc2ncnc(NCc3cccnc3)c2c1`, 73.1% (active); under `CCn1cc(C(=O)N[C@@H](C)C(=O)NCCO)c(=O)c2cc3c(cc21)OCO3`, -4.24% (inactive).

Values taken from PubChem BioAssay AID485346 (Sanford-Burnham Center for Chemical Genomics, 2010).
